# Activity calls are given as the source filed them.
# What was measured:
# [1] = binders of probe aFSTL3 on microarray, primary screen, stem cell growth factor project, biochemical, small-molecule microarray, fluorescence 635/667 (AID 1064); conditions: higher = more signal;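 note: measures binding of the biotinylated anti-FSTL3 antibody to printed compounds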
# [2] = binders from COS7 lysate, DM2A8 probe, primary screen, torsin A project, cell lysate, small-molecule microarray, fluorescence 635/667 (AID 1065); conditions: higher = more signal, COS7 lysate expressing mutant human TOR1A
# [3] = binders of probe aFGF2 on microarray, primary screen, stem cell growth factor project, biochemical, small-molecule microarray, fluorescence 635/667 (AID 1067); conditions: higher = more signal;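 note: measures binding of biotinylated aFGF2 protein to printed compounds on slides; z-score merges feature fluorescence and signal-to-noise across triplicate slides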
# [4] = binders of probe aFGF10 on microarray, primary screen, stem cell growth factor project, biochemical, small-molecule microarray, fluorescence 635/667 (AID 1071); conditions: higher = more signal;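 note: score merges 667 nm spot intensity and signal to noise from triplicate slides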
# [5] = target: Neurogenic locus notch homolog protein 2 (Homo sapiens) (UniProt Q04721); experiment: Notch2 binders on small-molecule microarrays, primary screen, biochemical, small-molecule microarray, 635 nm fluorescence, stem cell growth factors (AID 1073); conditions: Notch2 binding, higher = more signal
# Neurogenic locus notch homolog protein 2 (Homo sapiens), sequence (Q04721 whole entry, looked up, canonical isoform): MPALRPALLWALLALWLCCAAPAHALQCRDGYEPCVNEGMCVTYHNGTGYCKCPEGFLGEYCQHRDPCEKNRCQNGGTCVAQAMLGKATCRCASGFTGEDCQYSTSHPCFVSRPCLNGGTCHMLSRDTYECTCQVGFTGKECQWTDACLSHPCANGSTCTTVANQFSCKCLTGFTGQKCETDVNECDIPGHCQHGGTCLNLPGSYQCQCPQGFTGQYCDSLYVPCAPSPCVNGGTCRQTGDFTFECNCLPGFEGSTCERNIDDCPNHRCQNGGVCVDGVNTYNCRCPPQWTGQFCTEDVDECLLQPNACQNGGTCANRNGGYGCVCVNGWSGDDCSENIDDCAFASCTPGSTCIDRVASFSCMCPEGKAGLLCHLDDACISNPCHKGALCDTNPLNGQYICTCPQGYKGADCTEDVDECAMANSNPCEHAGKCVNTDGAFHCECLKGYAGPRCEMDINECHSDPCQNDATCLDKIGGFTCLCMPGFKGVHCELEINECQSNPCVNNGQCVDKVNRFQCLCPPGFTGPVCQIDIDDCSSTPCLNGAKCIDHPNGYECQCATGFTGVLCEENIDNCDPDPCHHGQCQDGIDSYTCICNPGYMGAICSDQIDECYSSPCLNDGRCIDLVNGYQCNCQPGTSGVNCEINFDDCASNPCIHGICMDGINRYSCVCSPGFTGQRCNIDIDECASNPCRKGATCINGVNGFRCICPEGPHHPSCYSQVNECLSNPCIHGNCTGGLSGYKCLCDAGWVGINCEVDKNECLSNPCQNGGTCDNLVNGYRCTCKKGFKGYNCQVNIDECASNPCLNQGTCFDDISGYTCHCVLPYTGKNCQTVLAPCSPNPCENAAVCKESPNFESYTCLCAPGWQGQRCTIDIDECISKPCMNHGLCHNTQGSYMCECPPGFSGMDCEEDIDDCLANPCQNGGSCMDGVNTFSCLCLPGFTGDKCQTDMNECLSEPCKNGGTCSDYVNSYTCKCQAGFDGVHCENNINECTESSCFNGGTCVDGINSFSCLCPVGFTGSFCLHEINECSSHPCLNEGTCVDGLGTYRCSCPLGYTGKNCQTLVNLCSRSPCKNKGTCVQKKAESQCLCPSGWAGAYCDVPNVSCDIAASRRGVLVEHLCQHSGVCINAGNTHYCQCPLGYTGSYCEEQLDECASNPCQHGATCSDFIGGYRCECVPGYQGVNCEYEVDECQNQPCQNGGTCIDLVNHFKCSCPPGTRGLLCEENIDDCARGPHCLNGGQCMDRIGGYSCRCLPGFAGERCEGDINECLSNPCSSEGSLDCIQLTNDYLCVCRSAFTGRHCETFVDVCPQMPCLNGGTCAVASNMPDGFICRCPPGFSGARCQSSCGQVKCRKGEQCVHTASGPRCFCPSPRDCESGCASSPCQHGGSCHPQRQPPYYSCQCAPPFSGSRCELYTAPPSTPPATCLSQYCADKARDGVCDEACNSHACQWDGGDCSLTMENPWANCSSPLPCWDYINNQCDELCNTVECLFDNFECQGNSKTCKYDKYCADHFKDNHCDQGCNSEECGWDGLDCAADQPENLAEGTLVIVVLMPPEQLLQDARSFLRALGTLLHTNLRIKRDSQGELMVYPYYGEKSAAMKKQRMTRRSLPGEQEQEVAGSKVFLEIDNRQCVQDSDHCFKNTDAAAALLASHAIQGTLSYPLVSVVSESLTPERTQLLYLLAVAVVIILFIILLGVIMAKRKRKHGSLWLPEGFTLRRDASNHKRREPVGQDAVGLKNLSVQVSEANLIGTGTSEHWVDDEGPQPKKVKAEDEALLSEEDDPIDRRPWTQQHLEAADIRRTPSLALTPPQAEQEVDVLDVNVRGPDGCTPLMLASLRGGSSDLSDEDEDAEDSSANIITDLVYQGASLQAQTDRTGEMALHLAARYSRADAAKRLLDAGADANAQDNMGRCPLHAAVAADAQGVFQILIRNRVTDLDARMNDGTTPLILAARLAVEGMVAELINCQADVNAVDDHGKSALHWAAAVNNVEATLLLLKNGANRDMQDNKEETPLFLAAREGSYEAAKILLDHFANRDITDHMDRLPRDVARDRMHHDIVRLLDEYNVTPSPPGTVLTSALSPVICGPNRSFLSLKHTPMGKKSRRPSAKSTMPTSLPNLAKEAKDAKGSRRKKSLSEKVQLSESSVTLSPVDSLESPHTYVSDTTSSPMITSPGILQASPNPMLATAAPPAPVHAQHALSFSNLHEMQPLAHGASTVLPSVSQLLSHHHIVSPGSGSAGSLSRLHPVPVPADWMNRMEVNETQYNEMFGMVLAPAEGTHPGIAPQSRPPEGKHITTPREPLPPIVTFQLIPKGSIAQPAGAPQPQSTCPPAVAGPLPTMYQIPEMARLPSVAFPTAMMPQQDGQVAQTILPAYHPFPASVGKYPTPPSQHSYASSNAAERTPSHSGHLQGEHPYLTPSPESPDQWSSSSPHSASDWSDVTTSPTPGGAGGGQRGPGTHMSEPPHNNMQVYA
# [6] = target: Pro-neuregulin-1, membrane-bound isoform (Homo sapiens) (UniProt Q02297); experiment: NRG1 binders on small-molecule microarrays, primary screen, psychiatric disease protein project, biochemical, small-molecule microarray, fluorescence 635/667 (AID 1075); conditions: NRG1 binding, 635 nm fluorescence, higher = more signal;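 note: score combines 667 nm spot fluorescence with signal to noise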
# Pro-neuregulin-1, membrane-bound isoform (Homo sapiens), sequence (Q02297 whole entry, looked up, the tested form may be a part, canonical isoform): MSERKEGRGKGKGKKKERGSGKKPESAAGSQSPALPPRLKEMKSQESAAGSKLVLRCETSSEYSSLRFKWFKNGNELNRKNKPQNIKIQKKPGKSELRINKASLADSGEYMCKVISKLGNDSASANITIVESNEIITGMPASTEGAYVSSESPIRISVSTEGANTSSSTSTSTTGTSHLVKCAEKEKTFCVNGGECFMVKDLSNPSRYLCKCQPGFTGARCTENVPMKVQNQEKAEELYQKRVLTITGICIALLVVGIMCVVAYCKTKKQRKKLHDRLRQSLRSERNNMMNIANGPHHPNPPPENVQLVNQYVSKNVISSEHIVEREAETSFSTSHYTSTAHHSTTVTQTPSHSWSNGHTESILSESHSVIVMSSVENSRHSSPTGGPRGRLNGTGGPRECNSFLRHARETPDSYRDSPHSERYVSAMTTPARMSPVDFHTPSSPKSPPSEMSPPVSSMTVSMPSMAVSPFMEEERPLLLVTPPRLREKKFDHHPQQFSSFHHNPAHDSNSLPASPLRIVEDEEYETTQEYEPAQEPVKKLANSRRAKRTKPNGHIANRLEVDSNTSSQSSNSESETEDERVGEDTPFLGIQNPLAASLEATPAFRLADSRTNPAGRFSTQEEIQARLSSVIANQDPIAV
# [7] = system: Neuregulin-1 EGF-like domain; experiment: binders of neuregulin-1 EGF-like domain, primary screen, biochemical, small-molecule microarray, 635 nm fluorescence (AID 1081); conditions: small-molecule microarray binding, higher = more signal;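 note: binding of the protein to compounds printed on small-molecule microarray slides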
# [8] = FRG1 promoter luciferase signal modulators, primary screen, FRG1 inhibition for FSHD, cell-based, C2C12 myotubes, firefly/Renilla luciferase, luminescence (AID 1084); conditions: higher = more signal, called active from +8 up or from −8 down
# [9] = binders of probe aFST on microarray, primary screen, stem cell growth factor project, biochemical, small-molecule microarray, fluorescence 635/667 (AID 1086); conditions: higher = more signal;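 note: score merges 667 nm fluorescence with signal-to-noise of each printed compound spot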
# [10] = binders of probe aHhip on microarray, primary screen, stem cell growth factor project, biochemical, small-molecule microarray, fluorescence 635/667 (AID 1087); conditions: higher = more signal;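 note: score merges spot fluorescence at 667nm with spot signal to noise ratio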
SMILES,composite z-score [1],composite z-score [2],composite z-score [3],composite z-score [4],composite z-score [5],composite z-score [6],composite z-score [7],z-score [8],composite z-score [9],composite z-score [10]
COc1ccc(COC2OC[C@]3(C)[C@H]4C5=C(CN3C(=O)OC(C)(C)C)[C@H](C)C(CO)C(CO)C5CC[C@@H]24)cc1 (stereo not given in full),0.262,1.27,-0.0832,0.424,1.65,1.02,0.982,2.67 (inactive),1.98,-0.069
C=CCC(OC(C)=O)[C@@H]1[C@@H](N(Cc2ccc(-c3cccc(C(F)(F)F)c3)o2)C(=O)c2ccc(-c3ccccc3)cc2)c2cc(OCCCO)ccc2N1C(=O)c1ccc(-c2ccccc2)cc1 (stereo not given in full),0.0961,-0.233,-0.0242,0.232,0.242,0.0249,-0.825,-0.245 (inactive),0.13,-0.0994
COC(=O)[C@@]1(Cc2ccc(F)cc2)[C@H]2c3cc(C(=O)N4CCCC4)n(Cc4ccc(C)o4)c3C[C@H]2CN1C(=O)c1ccccc1,0.285,0.145,0.157,0.883,1.53,0.714,1.14,1.62 (inactive),1.29,0.2
C=CC[C@@]1(C(N)=O)N=C(c2ccc(OCCCO)cc2)O[C@@H]1c1ccccc1CN=[N+]=[N-],0.626,-0.41,-0.0193,0.291,0.77,2.17,1.41,2.94 (inactive),1.19,0.0053
C[C@@]1([C@@H](NC(=O)c2ccccc2)c2ccc(-c3ccccc3)cc2)C[C@H]1C1CCCCC1,0.742,-0.671,0.0891,-0.227,1.16,-0.0156,-0.382,2.09 (inactive),0.57,0.122
O=C1OCCC/C=C\[C@H]2OC34C=CCN(Cn5nnc6ccccc65)C(=O)[C@H]3N(CCO)C(=O)[C@@H]4C12 (stereo not given in full),-0.335,-1.46,-0.206,0.0278,-0.918,1.21,1.16,0.356 (inactive),-0.486,0.382
COCCOC(=O)N1C(=O)[C@@]2(c3cc(C#CCCO)ccc31)[C@H](C(=O)Nc1nc3ccccc3s1)[C@H]1C(=O)O[C@H](c3ccccc3)[C@H](c3ccccc3)N1[C@@H]2c1ccc(OCCO)cc1,-0.221,0.787,-0.0824,0.871,1.19,0.991,1.07,1.2 (inactive),0.464,0.0176
CCOC(=O)[C@H]1CC=C2CC1C(=O)N1CCC[C@@H]1[C@@H]2O[Si](C)(C)C(C)(C)C (stereo not given in full),-0.502,-0.0173,-0.221,-0.0337,-1.9,-0.596,-0.415,-0.591 (inactive),-0.686,-0.0994
CN(C)C(=O)[C@@]1(Cc2ccccc2CN=[N+]=[N-])N=C(c2ccc(OCCCO)cc2)O[C@H]1c1ccccc1,0.214,-0.163,0.0575,0.663,0.604,1.17,0.91,-2.25 (inactive),0.46,-0.169
CCC(CC)C(O)C1C=CC2C(=O)N(C)C(=O)C2N1Nc1ccccc1 (stereo not given),0.53,0.219,0.117,0.258,1.47,1.47,0.816,1.97 (inactive),0.876,-0.134
CC(C)(C)OC(=O)CC[C@]12N=C(c3ccc(OCCCO)cc3)O[C@H]1c1ccccc1N(CCS(=O)(=O)c1ccccc1)C2=O,0.144,0.433,-0.0024,0.137,1.42,0.882,1.26,0.281 (inactive),0.682,0.0139
COc1cc2c(cc1OC)CN(C(=O)[C@@H]1[C@H]3C(=O)O[C@H](c4ccccc4)[C@H](c4ccccc4)N3[C@H](c3ccc(O)cc3)[C@@]13C(=O)Nc1ccc(C#CC4(O)CCCCCC4)cc13)CC2,-1.38,0.75,-0.0197,0.763,1.18,1.73,1.35,0.651 (inactive),0.0629,-0.274
C=C(CCCC)/C(=C/C[C@@H](OC(C)=O)c1ccccc1OCCO)c1cnc2ccccc2c1,0.0298,1.08,-0.0633,-0.036,0.13,0.967,0.95,-0.983 (inactive),0.0983,0.176
CCCC[C@H]1OB(O)C[C@H]2C1=C(COc1ccccc1)C[C@H]1C(=O)N(C)C(=O)[C@H]12,-0.32,-0.353,-0.085,0.121,0.85,0.0746,0.462,-0.153 (inactive),1.2,-0.0754
COCCOC(=O)N1C(=O)[C@@]2(c3ccccc31)[C@H](c1ccc(O)cc1)N1[C@H](c3ccccc3)[C@H](c3ccccc3)OC(=O)[C@H]1[C@@H]2C(=O)NC[C@H](O)c1ccccc1,0.0147,0.702,-0.0702,0.157,0.187,1.8,1.26,-0.567 (inactive),0.118,0.0093
C#CCNC(=O)[C@H](Cc1ccccc1)NC(=O)CCC(=O)O,-0.0733,-0.267,-0.158,-0.704,-1.46,-0.592,-0.33,0.338 (inactive),1.03,-0.0994

SMILES,composite z-score [1],composite z-score [2],composite z-score [3],composite z-score [4],composite z-score [5],composite z-score [6],composite z-score [7],z-score [8],composite z-score [9],composite z-score [10]
CC(C)c1ccc(NN2C(C(O)c3cc(C(F)(F)F)cc(C(F)(F)F)c3)C=CC3C(=O)N(c4ccccc4)C(=O)C32)cc1 (stereo not given),0.43,-0.165,-0.0165,0.13,1.24,1.69,1.28,0.0782 (inactive),0.273,0.213
CN1C2C=C(CCCO)C(C3C(=O)N(C(N)=O)C(=O)C32)C1c1ccc(CN2CCCC2)cc1 (stereo not given),0.0355,-0.214,-0.143,-0.0598,-0.851,-0.612,-0.24,0.75 (inactive),-0.887,0.141
O=C1NC(=O)C2C1C=CC(C(O)C(c1ccccc1)c1ccccc1)N2Nc1ccc(Cl)cc1Cl (stereo not given),0.246,-0.471,0.103,0.501,1.49,0.782,0.756,1.04 (inactive),1.44,0.0373
CN1C(=O)C2C=CC(C(O)c3ccccc3)N(Nc3ccccc3)C2C1=O (stereo not given),0.527,-0.214,0.0444,-1.06,-0.0125,0.151,0.547,0.527 (inactive),0.261,-0.301
NC(=O)[C@@H]1[C@H]2C(=O)O[C@H](c3ccccc3)[C@H](c3ccccc3)N2[C@H](c2ccc(O)cc2)[C@@]12C(=O)Nc1ccc(C#CC3(O)CCCCCC3)cc12,0.372,0.167,0.0075,0.244,0.0065,0.959,1.42,0.854 (inactive),-0.0686,-0.0645
COC(=O)[C@@]1(Cc2ccc(F)cc2)[C@H]2c3cc(C(=O)N4CCCC4)n(Cc4cc(C)n(C)n4)c3C[C@H]2CN1C(=O)c1ccccc1,1.08,0.276,0.188,0.741,1.63,2.3,1.19,0.23 (inactive),0.939,0.28
C#CCN(CC1=CCCCC1)[C@H](c1ccccc1Br)[C@@H](O)Cc1ccccc1,0.727,0.518,-0.176,-0.123,-0.978,0.251,0.928,-2.16 (inactive),-0.967,-0.166
CCCC[C@@H]1C[C@H]1[C@@H](NC(=O)c1ccco1)c1ccc(C(=O)OC)cc1,0.238,-0.0736,-0.124,0.286,-0.253,0.0609,-0.216,-0.0679 (inactive),0.285,0.379
Cc1ccc(S[C@]2(C(=O)NCCN3CCOCC3)CC(=O)N(Cc3ccccc3Cl)[C@@H]2c2ccc(CO)cc2)cc1,0.268,-0.159,-0.0083,0.701,-0.32,0.956,1.15,-0.0709 (inactive),-0.0909,-0.0994
COc1ccc([Si](C)(C)[C@H]2[C@H](CCO)O[C@@]3(C(=O)N(C)c4c(Br)cc(C)cc43)[C@@H]2C)cc1,0.107,0.325,-0.116,0.243,0.432,0.679,1.12,-2.14 (inactive),0.299,-0.196
COCCCNC(=O)[C@@]1(Cc2ccccc2N=[N+]=[N-])N=C(c2ccc(OCCCO)cc2)O[C@H]1c1ccccc1N=[N+]=[N-],0.622,0.81,-0.252,0.436,1.37,1.52,0.831,-0.702 (inactive),1.36,-0.26
CCCN1C(=O)[C@]2(CCS(=O)(=O)c3ccccc3)N=C(c3ccc(OCCCO)cc3)O[C@@H]2c2ccccc21,0.375,-0.212,-0.0027,0.572,0.58,1.28,1.27,-0.775 (inactive),0.458,-0.0645
CCN(CC)c1ccc(N2CC=CC34O[C@@H]5/C=C\CCC(C)OC(=O)C5[C@H]3C(=O)N(C(CO)C(C)C)[C@@H]4C2=O)cc1 (stereo not given in full),0.165,-0.892,-0.0316,-0.551,-0.455,0.12,1.49,0.225 (inactive),-0.344,1.01
CC(C)C[C@H]1NC(=O)[C@@]23C(=O)N[C@@H](Cc4ccccc4)C2[C@H](C)[C@@]2(C)O[C@H]2C3/C=C/C/C=C\CNC(=O)[C@H](Cc2ccccc2)NC1=O (stereo not given in full),-0.404,0.443,-0.0973,0.307,0.349,1.04,0.976,0.688 (inactive),0.146,-0.0994
CC1CC/C=C\[C@H]2OC34C=CCN(C(C)(C)C)C(=O)[C@H]3N(CCCCCCO)C(=O)[C@@H]4C2C(=O)O1 (stereo not given in full),0.237,-0.153,-0.149,0.0097,-0.945,0.866,1.13,-1.09 (inactive),-0.222,-0.0994
C[C@]1(C(=O)NC2CC2)c2ccccc2C(=O)N(Cc2cc(C(F)(F)F)cc(C(F)(F)F)c2)[C@H]1c1ccc(CO)cc1,0.098,0.14,0.0458,0.31,1.26,0.354,1.26,-0.583 (inactive),0.603,-0.0994
